Compound activity (PubChem BioAssay)
The list is not random: actives were taken first. Their share in the collection is about 9.9%.
MCF10A rereplic: DNA re-replication induction in MCF 10a cells; MCF 10A DNA re-replication, Hoechst nuclear intensity, 48 h; Potency, µM (highest dose often 46.1 µM), for the others: at the highest dose activity, positive = re-replication, hits mostly activators; actives 2.9% (n = 350,000); AID 624296; note: potency is the fitted concentration of half-maximal effect; % of control where 0% means no effect; nearly all actives have a fitted effect of over 50% in size
IL-1B inflam inh: inhibitors of inflammasome signaling (IL-1 beta secretion); THP-1 LPS/ATP IL-1B secretion, AlphaLISA, 16 h; stronger effect = lower value; activity change, % at 57.5 µM; actives 4.7% (n = 360,000); AID 743279; in the data active = activity change below about -50%; inconclusive = mostly about -30% to -49%; note: % is set by controls: 0 for no effect and ±100 for the full control effect
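THP-1 cells pretreated 1 hr with compounds (up to 57.5 uM final), then stimulated with LPS (250 ng/mL final) plus ATP (1.25 mM final); secreted IL-1B measured by AlphaLISA after 16 hr, decreased signal indicating inhibition.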
KB-V1 cytotox: KB-V1 MDR subline cytotoxicity; KB-V1 MDR cells viability, CellTiter-Glo, 72 h; Potency, µM (doses to about 46.1 µM), most hits filed as cytotoxic; actives 3.4% (n = 400,000); AID 1347076; note: potency is the fitted concentration of half-maximal effect; % is set by controls: 0 for no effect and ±100 for the full control effect; nearly all actives have a fitted effect of over 60% in size
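KB-V1 MDR subline cells in DMEM (phenol-red free, 10% FBS) exposed to compounds in qHTS concentration series for 72 h at 37 degrees C. Viability read by CellTiter-Glo luminescence; concentration-effect curves fitted after normalization and correction.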
SW480 rereplic: DNA re-replication induction in SW480 cells; Potency, µM (series often up to 46.1 µM), for the others: top-dose re-replication activation, usual class: activators; AID 624297; SW480 DNA re-replication, Hoechst DNA content imaging, 48 h; actives 1.8% (n = 340,000); note: potency is the fitted concentration of half-maximal effect; % of control where 0% means no effect; nearly all actives have a fitted effect of over 55% in size
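Image-based read-out: total Hoechst fluorescence of nuclei (405 nm excitation, 500-530 nm emission), with hits raising the fraction of high-intensity nuclei. SW480 colon cells incubated 48 hr with compounds at 37 C.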
KB-3-1 tox: kills parental KB-3-1 adenocarcinoma cells; KB-3-1 viability, CellTiter-Glo ATP luminescence, 72 h; actives 1.4% (n = 400,000); Potency, µM (top dose mostly 46.1 µM), actives largely listed as cytotoxic; AID 1347075; note: potency is the fitted concentration of half-maximal effect; % is set by controls: 0 for no effect and ±100 for the full control effect; nearly all actives have a fitted effect of over 60% in size
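Multi-concentration cytotoxicity screen in KB-3-1 cells grown in DMEM lacking phenol red with 10% FBS. After 72 h at 37 °C with compound, ATP-dependent luminescence was recorded.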
* = called active by the depositor; i = inactive; ? = inconclusive; nt = no result shown; ! = a repeat was not active; [ ] = dose if it differs, or a comment. Unless noted, calls come from the whole dose curve; as a rule, active = well fitted curve in the direction sought with a large enough effect; inconclusive = small, poorly fitted or top-dose-only effect, or another doubt; inactive = no such curve, though single readings can be large; an effect the other way counts as inactive or inconclusive.

SMILES	MCF10A rereplic	IL-1B inflam inh	KB-V1 cytotox	SW480 rereplic	KB-3-1 tox
CC(C)(C)c1ccc(-c2cn(-c3ccc(Br)cc3)c3[n+]2CCCS3)cc1	?	-99*	i	1%	?
COc1cc(CC(=O)NC2CCCc3ccccc32)cc(OC)c1OC (stereo not given)	4%	23	?	-4%	i
CC1(C)C(=O)C=CC(=O)C(C)(C)C(=O)C=CC(=O)C(C)(C)C2=CC=C(O2)C(C)(C)C(=O)C=CC1=O	7.3µM*	-97*	i	?	?
CCOC(=O)C(NC(C)=O)C(O)c1ccc([N+](=O)[O-])cc1 (stereo not given)	-10%	-9	?	-2%	i
COc1cccc(N2CCN(c3ncnc4c3nc3n4CCCCC3)CC2)c1	nt	nt	?	nt	16µM*
CCOC(=O)c1ccc(Nc2nc(C(=O)OCC)nc3ccccc23)cc1	?	-2	i	-1%	i
CSCC[C@H](NC(=O)OC(C)(C)C)c1nnc(SCc2ccccc2)o1	6%	-17	9.2µM*	6%	?
COc1ccc(S(=O)(=O)Nc2ccc(C)cc2)cc1N(C)S(=O)(=O)c1ccc(Cl)cc1	2%	-60*	?	?	?
CCCN1CCc2c(sc(NC(=O)CCS(=O)(=O)c3ccccc3)c2C(=O)OC)C1	18µM*	i	i	?	i
COc1ccc(CN(C(=O)Cc2c[nH]c3ccccc23)C(C(=O)NC2CCCCC2)c2ccc(C)o2)cc1 (stereo not given)	?	-59*	?	12%	?
O=C(/C=C/c1cc(Br)ccc1O)c1ccco1	?	-71*	16µM*	?	?
CCOC(=O)/C=C1\SCC(=O)N1CC(=O)NC(c1ccccc1)c1ccccc1	5%	71	6.5µM*	5%	i
CN1CCN(c2ncnc3c2ncn3[C@H]2CN(Cc3ccc(-c4ccccc4)cc3)C[C@@H](CO)O2)CC1	nt	-4	i	nt	i
COc1cc2ccccc2cc1C(=O)N/N=C/c1cccs1	nt	33	9.2µM*	nt	2.3µM*
c1ccc(C2CCC(N3CCNCC3)CC2)cc1 (stereo not given)	12%	14	i	-4%	i
Cc1cc(C(=O)COC(=O)C(C)NC(N)=O)c(C)n1Cc1ccco1 (stereo not given)	-43%	-103*	i	25%	?
COc1cc(C2C3=C(COC3=O)OC(C)(C)Oc3cc4c(cc32)OCO4)cc(OC)c1OC (stereo not given)	1.2µM*	16	3.7µM*	1.2µM*	0.73µM*
C=CCN1C(=O)C(CC(=O)O)SC1=Nc1ccc(C)cc1 (stereo not given)	2.6µM*	15	i	-19%	i
CCc1ccc(C(=O)C(C)OC(=O)c2nc3nc(C)cc(C)n3n2)cc1 (stereo not given)	-3%	-8	i	-3%	i
Cc1ccc(NC(=O)CN(C)CC(=O)Nc2ccc(F)c(Cl)c2)cc1	21µM*	-29	i	-4%	i
Cc1c(C)n(CCCN(C)C)c2ncnc(NC3CCCCC3)c12	?	-53*	i	?	i
COc1ccccc1CNC(=O)COc1cc2c(c3oc(=O)cc(C)c13)CCC(C)(C)O2	?	-61*	16µM*	?	i
COc1ccc(N)cc1-n1c(C)ccc1C	4%	?	?	0.52µM*	i
COc1ccc(-n2cc(-c3ccccc3)c3c(NCCCN4CCOCC4)ncnc32)cc1	?	-16	i	6%	i
CCCCCCSc1ccc(-c2nc3ccc(C)cn3c2NCc2ccccc2)cc1	?	-110*!	?	-2%[9.22 µM]	?
SMILES	MCF10A rereplic	IL-1B inflam inh	KB-V1 cytotox	SW480 rereplic	KB-3-1 tox
Cc1ccc2c(c1)CCCN2C(=O)CCc1nc2ccccc2c(=O)[nH]1	?	11	?	8.9µM*	?
OCC#CCSc1nnc(-c2ccc(Br)cc2)o1	4%	-2	?	1%	i
COc1ccc(CCNC(=O)c2ccc(Cn3c(=O)c4ccccc4n(CC(=O)C(C)(C)C)c3=O)cc2)cc1OC	nt	nt	i	nt	i
O=S(=O)(c1cccc2cnccc12)N1CCNCC1	?	-51*	i	-7%	?
CC1=NN(C(=O)c2cccc(Cn3nc(C)c([N+](=O)[O-])c3C)c2)C(O)(C(F)(F)F)C1 (stereo not given)	5.8µM*	15	?	?	i
COc1ccccc1-c1cc(C(F)(F)F)nc(S(=O)(=O)CCCC(=O)Nc2cc(Br)ccc2O)n1	nt	nt	i	nt	i
O=C(CSc1ccc(-c2ccncc2)nn1)N1CCN(c2ccccc2)CC1	-2%	24	15µM*	1%	i
COc1cc(C(=O)N=c2sc3ccccc3n2C)cc(OC)c1OC	-1%	23	4.6µM*	-30%	i
CN1CC=C2C(C#N)=C(N)C(C#N)(C#N)[C@H](c3cccs3)[C@H]2C1	-2%	-9	i	-4%	i
Cc1cccc(-c2nnn3c2nc(NCc2ccccc2)c2ccccc23)c1	nt	nt	i	nt	i
CCn1c(SCC(N)=O)nnc1-c1ccc2[nH]c(C)c(C)c2c1	10%	1	21µM*	-2%	5.8µM*
COc1c(Cl)cc(Cl)cc1C(=O)Nc1ccc(CN2CCOCC2)cc1	?	-58*	i	3%	i
COc1ccccc1N1CCN(C(=O)c2ccc(N(C)S(=O)(=O)c3ccccc3)cc2)CC1	?	2	i	-22%	i
Cc1ccc(N2CCN(C(=O)CNS(=O)(=O)c3ccc(Br)s3)CC2C)cc1 (stereo not given)	?	?	2.3µM*	-6%	?
CN1CCN(C(=O)C23CC4CC(C2)CC(c2ccccc2)(C4)C3)CC1	?	-53*	i	9%	i
COc1ccc(Cl)cc1NC(=O)c1cc(C)nc2c1c(C)nn2-c1ccccc1	nt	nt	i	nt	i
O=C(O)CCCN1C(=O)/C(=C/c2cn(-c3ccccc3)nc2-c2cccs2)SC1=S	?	0	?	-49%	i
CC(=O)OCC(=O)[C@@]1(O)[C@H](C)C[C@@H]2[C@H]3CCC4=CC(=O)C=C[C@]4(C)[C@]3(F)[C@@H](O)C[C@@]21C	14%[20.6 µM]	nt	nt	-2%[20.6 µM]	nt
CCc1ccc2oc(-c3cc(NC(=O)C(C)C)cc(C)c3O)nc2c1	nt	nt	i	nt	i
COc1ccc(CNc2nc3c(c(=O)n(Cc4ccc(Br)cc4)c(=O)n3C)n2C)cc1	?	0	9.2µM*	17%	?
O=C(Nc1ccc(Cl)cc1)N1CCC(c2nc(-c3cccs3)no2)CC1	?	-5	i	?	i
COc1ccc(-n2nnnc2S(=O)(=O)CC(=O)N2CCCCC2)cc1	7.3µM*	-110*	?	16%	21µM*
COc1ccc(OCC(=O)Nc2ccc3c(c2)nc(CCN2CCC(C)CC2)n3C)cc1	-1%	-17	i	-19%	i
COc1ccc(S(=O)(=O)c2c(Nc3c(C)cccc3C)sc(C(=O)c3ccc4c(c3)OCO4)c2N)cc1	nt	nt	?	nt	3.7µM*
